Compounds without any hit were thinned out: in the full panel of roughly 83,000, 20% have a hit.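 A percent growth of 40 corresponds to 60% growth inhibition; 0 means no net growth; -100 means all cells died. Active threshold: below 10.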 Values without a mark were called inactive. Calls of active or inactive are those of the source.
What was measured:
Assay in all cases: NCI-60 one-dose screen, 48 h (100 = growth as untreated, 0 = no growth, -100 = all killed)
RPMI-8226 leukemia = details: 10 µM unless noted
OVCAR-8 ovarian = details: 10 µM unless noted
OVCAR-5 ovarian = details: 10 µM unless noted
OVCAR-4 ovarian = details: 10 µM unless noted
SK-OV-3 ovarian = details: 10 µM unless noted
IGROV1 ovarian = details: 10 µM unless noted
OVCAR-3 ovarian = details: 10 µM unless noted
HS 578T breast = details: 10 µM unless noted
NCI/ADR-RES ovarian = details: 10 µM unless noted
T-47D breast = details: 10 µM unless noted
BT-549 breast = details: 10 µM unless noted
MDA-MB-435 melanoma = details: 10 µM unless noted
SW-620 colon = details: 10 µM unless noted
MCF7 breast = details: 10 µM
HCT-116 colon = details: 10 µM unless noted
HCC-2998 colon = details: 10 µM unless noted
KM12 colon = details: 10 µM unless noted

| Structure (SMILES) | growth (RPMI-8226 leukemia) | growth (OVCAR-8 ovarian) | growth (OVCAR-5 ovarian) | growth (OVCAR-4 ovarian) | growth (SK-OV-3 ovarian) | growth (IGROV1 ovarian) | growth (OVCAR-3 ovarian) | growth (HS 578T breast) | growth (NCI/ADR-RES ovarian) | growth (T-47D breast) | growth (BT-549 breast) | growth (MDA-MB-435 melanoma) | growth (SW-620 colon) | growth (MCF7 breast) | growth (HCT-116 colon) | growth (HCC-2998 colon) | growth (KM12 colon) |
| --- | --- | --- | --- | --- | --- | --- | --- | --- | --- | --- | --- | --- | --- | --- | --- | --- | --- |
| COc1cc(C(=O)Nc2ccc(-c3nc4ccccc4[nH]3)cc2)cc(OC)c1OC | 19.2% | 27.1% | 83.5% | 61.6% | 56.1% | 46.8% | 9.3% (active) | 72.5% | 52.5% | 60% | 60.6% | -25.2% (active) | 14.7% | 11.6% | 24.1% | 57.6% | 33.8% |
| COc1ccc(Cn2cc(Cn3cc(C=C4C(=O)NC(=O)NC4=O)c4ccccc43)nn2)cc1 | 83.8% | 87.6% | 71.7% | 82.4% | 75.3% | 94.3% | 88.9% | 82.6% | 84.1% | 64.3% | 99.5% | 90.8% | 85.9% | 75.8% | 80.1% | 109% | 93% |
| CCc1ccc(CNCC(O)c2ccccc2)cc1 (stereo unspecified) | 34.3% | 72.2% | 76.1% | 55.3% | 90.6% | 41.1% | 71.4% | 93.3% | 65.7% | 72% | 90.1% | 69.9% | 89.6% | 29.8% | 47.8% | 38.5% | 72.5% |
| COc1cccc2cc(N(C)c3nc(C)nc4ccsc34)ccc12 | 12.5% | 6.47% (active) | 43.7% | 35.5% | 22.9% | 15.5% | 3.88% (active) | 17.7% | -6.94% (active) | 60% | 13.3% | -16.1% (active) | 22.3% | 16.9% | -0.926% (active) | 7.08% (active) | -1.06% (active) |
| COc1ccc(-c2nc(N3CCN(C(=O)C4CCCCC4)CC3)c3c4c(sc3n2)CCCC4)cc1 | 2.49% (active) | -44.7% (active) | 35.6% | -85.4% (active) | 81% | 33.7% | -38.3% (active) | 12.8% | 84.2% | 3.68% (active) | 61.4% | -54.1% (active) | -1.68% (active) | -10.8% (active) | 17% | 53.2% | -46.4% (active) |
| Cc1cc(Nc2ccc(OCc3ccccc3)cc2)nc2cc(O)ccc12 | 6.65% (active) | 57.1% | 84.3% | 44.5% | 86.9% | 60.5% | 41.3% | 106% | 75.7% | 69.8% | 69.7% | 65.6% | 11% | 39.3% | 30.6% | -34% (active) | 45.6% |
| Cn1nc(C(F)(F)F)c(-c2ccc(Cl)c(C(F)(F)F)c2)c1-c1ccc(OCc2ccc(Cl)cc2)cc1O | -17.9% (active) | 7.41% (active) | 53.4% | 30.2% | 20.6% | 38.9% | 1.24% (active) | 22.8% | 8.38% (active) | -0.38% (active) | 39.8% | 24.7% | 13.9% | 4.01% (active) | -0.403% (active) | 13.5% | 8.83% (active) |
| CCN1C(=O)N(CC)C2C1NC(=S)N2/N=C/C=C/c1ccccc1OC (stereo unspecified) | 16.5% | 14.8% | 45.2% | 53.5% | 33.7% | 31.2% | 16.6% | 40.3% | 6.29% (active) | 65.9% | -5.67% (active) | -20.9% (active) | 23.6% | 17.8% | 2.3% (active) | 12.4% | 15.6% |
| CCN1C(=O)N(CC)C2C1NN=c1s/c(=C3\C(=O)N(C(C)C)c4ccccc43)c(=O)n12 (stereo unspecified) | 7.53% (active) | 12.6% | 54.2% | 58.1% | 29.7% | 36.5% | 5.56% (active) | 36.7% | 7.06% (active) | 68.1% | 6.02% (active) | -12.1% (active) | 27.1% | 20.5% | 10.1% | 20.3% | 15.3% |
| O=C1NC(=S)NC(=O)C1=Cc1cn(Cc2cn(Cc3cccc4ccccc34)nn2)c2ccccc12 | 104% | 102% | 89.6% | 92.2% | 111% | 82.6% | 102% | 81.9% | 96.5% | 105% | 101% | 94.8% | 93.4% | 95.4% | 106% | 100% | 97.2% |
| CCOC(=O)C1=CN(C)C=C(C(=O)OCC)C1c1cc(Br)c(OCC)c(OC)c1 | 8.87% (active) | 56.8% | 63.5% | 54.9% | 86.4% | 35.6% | 64.9% | 62.9% | 73% | 74.9% | 84.9% | 15.6% | 48.6% | 14.7% | 43.9% | -16.5% (active) | 48.4% |
| COc1ccc(OC)c(N(CCN2C(=O)c3ccccc3C2=O)C(=O)CCl)c1 | 32.9% | 65.6% | 65.9% | -49.5% (active) | 91.3% | -73.4% (active) | 14.6% | 52.6% | 49.2% | 95.4% | 92.4% | 81.5% | 96.4% | 78.8% | 89% | 111% | -11.3% (active) |
| COc1cc(/C=C/C(=O)c2c(C)nc3ccccc3c2/C=C/c2ccccc2)cc(OC)c1OC | -27.3% (active) | 11.6% | 7.55% (active) | 40.8% | 59.3% | 2.87% (active) | -35.9% (active) | 24.7% | 8.09% (active) | 13.3% | 6.8% (active) | 3.78% (active) | 0.233% (active) | 13.7% | -81.8% (active) | 6.52% (active) | -5.07% (active) |
| O=C(Nc1ccc(N2CCNCC2)cn1)c1[nH]ncc1Nc1ncnc2sc3c(c12)CCC3 | -38.2% (active) | -38.9% (active) | 20.7% | -53.6% (active) | 79.8% | 77.6% | -39.3% (active) | 73% | 42.6% | 43.8% | 85.4% | -63.2% (active) | -76.1% (active) | -34% (active) | -75% (active) | 33.8% | 53.4% |
| CCOC(=O)c1cnc2ccc(Cl)cc2c1NCCCN(C)C | -3.54% (active) | -3.54% (active) | 53.8% | -12.1% (active) | 14.5% | -16.2% (active) | 18.8% | 33% | 7.93% (active) | 14.6% | 31.6% | 19.6% | 14.6% | 7.48% (active) | 12.4% | -13.2% (active) | 17.5% |
| CCOC(=O)c1sc(-c2ccc(OS(=O)(=O)c3ccccc3[N+](=O)[O-])c(C=O)c2)nc1C | 37.2% | 56.5% | 73.6% | 33% | 117% | 3.88% (active) | 23.5% | 96.3% | 61.6% | 28.4% | 47.7% | 78.4% | 36.8% | 20.8% | 13.6% | 111% | 96.2% |
| COc1cc2nc(-c3cccc4cccnc34)nc(NC3CCN(Cc4ccccc4)CC3)c2cc1OC | -48.7% (active) | -55% (active) | -90.6% (active) | -91.1% (active) | -74.7% (active) | -61.5% (active) | -85.9% (active) | -41.7% (active) | 6.52% (active) | -64.4% (active) | -65% (active) | -93.3% (active) | -74.8% (active) | -77.2% (active) | -63.7% (active) | -91% (active) | -76% (active) |
| OC(CNC1CCCCC1)Cn1c2ccc(I)cc2c2cc(I)ccc21 (stereo unspecified) | 52.2% | 70.9% | 82.9% | 77% | 91.6% | 70.8% | 65.7% | 79.6% | 62.8% | 81.3% | 85.9% | 66.9% | 79.5% | 69.9% | 65.2% | 94.3% | 74.5% |

Source: PubChem BioAssay (NCI)
